Data: PubChem BioAssay
The source made the active and inactive calls.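 How the source made its calls, unless noted: active means inhibition of the reporter signal at or above 50%; inactive means inhibition below 50%.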

Experiments:
[1] = inhibitors of TNFa-induced NFkB p65 translocation, primary screen, imaging, HUVEC, MLSMR starter and 10KST1 sets (AID 438;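 active means inhibition above 20% together with a positive visual image hit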;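 further: compound added about 3h40 before a 20 min TNFalpha stimulation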;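 on inhibition: signal is the nuclear over cytoplasmic p65 intensity ratio per well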); conditions: HUVEC TNFa-induced p65 nuclear translocation; cell count: measured here: nuclei count (cytotoxicity indicator), at 2.08 µM; inhibition: at 2 µM, stronger effect = higher value, 0% TNFa-plus-vehicle, 100% no-TNFa wells
[2] = reduction of polyQ htt aggregates in cells – imaging, exon1htt(103Q)mCFP cells, high-content imaging, primary screen (AID 483;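 active means visual image review flags a hit and inhibition of aggregation exceeds 20%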;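 further: compound exposure lasted 3 days before fixation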;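 on nuclei count: percent of the per-plate median nuclei count of sample wells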); conditions: exon1htt(103Q)mCFP cell line, aggregate imaging, at 2 µM; inhibition of aggregation: stronger effect = higher value; nuclei count: measured here: cell count, toxicity
[3] = endothelial E-selectin expression blockers – imaging, HUVEC, immunofluorescence, MLSMR starter and 10KST1 sets, primary screen (AID 487;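 active means visually confirmed hit in the image check and inhibition above 20%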;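 on inhibition: signal is fraction of cell area covered by stained E-selectin grains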;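 on nuclei count: 100% = median nuclei count of all wells on the same plate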); conditions: HUVEC TNFalpha-induced E-selectin immunofluorescence imaging, at 2 µM; inhibition: stronger effect = higher value; nuclei count: measured here: cell number, toxicity
[4] = biological target: Voltage-gated potassium channel subunit beta-2 (Rattus norvegicus) (UniProt P62483); experiment: inhibitors of rat Kvbeta2 reductase activity – biochemical, NADPH fluorescence, primary screen (AID 622;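 active means fluorescence slope higher than the sample average by over 3 SD, cut at about -0.22 in these data, passing the limit was not always enough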;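 further: slope of raw intensity against log time taken from 70 to 1610 s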); conditions: recombinant KvBeta, 4-cyanobenzaldehyde reduction, at 10 µM, stronger effect = higher value
[5] = biological target: Voltage-gated potassium channel subunit beta-2 (Rattus norvegicus) (UniProt P62483); experiment: enhancers of rat Kvbeta2 NADPH turnover – biochemical, NADPH fluorescence, primary screen (AID 623;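 active means NADPH fluorescence slope more negative than the mean of all samples by about 3 SD, 99.7% confidence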;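 further: fluorescence intensity change per second fitted from 20 to 320 s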); conditions: Recombinant KvBeta, NADPH fluorescence decrease slope, 10 min; at 10 µM; stronger effect = lower value
[6] = biological target: Alpha-2C adrenergic receptor (Homo sapiens) (UniProt P18825); experiment: compounds altering alpha2C-coupled GIRK flux – cell-based, HEK293 alpha2C/GIRK1/2, thallium flux, primary screen (AID 624;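 active means fluorescence slope after compound addition differing from the mean of all screened samples at 99.7% confidence, in either direction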;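 further: slope of fluorescence ratio to pre-addition baseline per second over 15 to 24 s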); conditions: thallium flux BTC fluorescence, at 10 µM, actives lie on both sides
[7] = blockers of RIG-like receptor reporter activation – cell-based, Sendai virus stimulus, luciferase, 10K MLSCN set, TLR/RLR signaling modifier project, primary screen (AID 602276;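 active means inhibition at or above 50% at 10 µM; inactive means inhibition below 50%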;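 further: firefly luciferase from ISG56 promoter only with Renilla not read in this screen; 0% = Sendai virus plus DMSO and 100% = medium plus DMSO without virus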); conditions: HEK293 RL24 IRF3 luciferase reporter, at 10 µM, stronger effect = higher value
[8] = TLR3 IRF3 reporter activation blockers – cell-based, poly I:C stimulus, luciferase, 10K MLSCN set, primary screen (AID 602277); conditions: HEK293-TLR3 RL24 IRF3 luciferase reporter, at 10 µM, stronger effect = higher value

Sequence of Alpha-2C adrenergic receptor (Homo sapiens) (P18825 whole entry, looked up): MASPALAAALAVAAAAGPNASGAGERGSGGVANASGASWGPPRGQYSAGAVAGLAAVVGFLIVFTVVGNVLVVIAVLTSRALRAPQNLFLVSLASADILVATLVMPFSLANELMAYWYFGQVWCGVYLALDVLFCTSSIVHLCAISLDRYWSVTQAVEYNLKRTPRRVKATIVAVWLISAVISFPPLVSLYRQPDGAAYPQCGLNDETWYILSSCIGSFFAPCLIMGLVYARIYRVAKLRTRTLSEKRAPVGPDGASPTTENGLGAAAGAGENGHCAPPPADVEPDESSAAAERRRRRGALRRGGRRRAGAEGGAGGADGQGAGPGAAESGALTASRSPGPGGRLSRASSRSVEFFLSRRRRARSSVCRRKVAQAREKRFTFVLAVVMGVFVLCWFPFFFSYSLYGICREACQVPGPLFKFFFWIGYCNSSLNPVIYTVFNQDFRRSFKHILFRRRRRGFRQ
Sequence of Voltage-gated potassium channel subunit beta-2 (Rattus norvegicus) (P62483 whole entry, looked up): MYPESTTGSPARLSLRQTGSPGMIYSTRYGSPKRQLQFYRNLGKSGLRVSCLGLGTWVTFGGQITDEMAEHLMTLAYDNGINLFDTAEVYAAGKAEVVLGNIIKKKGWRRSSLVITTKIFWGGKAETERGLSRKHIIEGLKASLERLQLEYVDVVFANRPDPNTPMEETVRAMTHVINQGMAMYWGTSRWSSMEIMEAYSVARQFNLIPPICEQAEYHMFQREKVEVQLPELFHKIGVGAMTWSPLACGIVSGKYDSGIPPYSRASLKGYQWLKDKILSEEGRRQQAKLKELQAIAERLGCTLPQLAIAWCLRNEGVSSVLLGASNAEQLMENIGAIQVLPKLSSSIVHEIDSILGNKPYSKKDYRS

Row | SMILES | cell count [1] | inhibition [1] | inhibition of aggregation [2] | nuclei count [2] [%] | inhibition [3] | nuclei count [3] [%] | fluorescence slope [4] | NADPH fluorescence slope [5] | slope [6] | inhibition [7] | inhibition [8]
1 | CCOC(=O)c1sc(NC(=O)CSc2nnnn2-c2ccccc2)c(C(=O)OCC)c1C | 425 | -1.3% (inactive) | 12.5% (inactive) | 96.5 | -467% (inactive) | 156 | -0.567 (inactive) | 1.2e-05 (inactive) | 0.00928 (inactive) | -15.7% (inactive) | -15.7% (inactive)
2 | COc1ccc(-n2c(N)c(C(=O)NCc3ccco3)c3nc4ccccc4nc32)c(OC)c1 | 737 | -6% (inactive) | -0.1% (inactive) | 97.9 | 27.3% (inactive) | 102 | -0.246 (inactive) | -4.5e-06 (inactive) | 0.00521 (inactive) | 6.27% (inactive) | 7.88% (inactive)
3 | CCCNC(=O)Nc1ccccc1C(=O)Nc1ccc(OC)cc1 | 351 | 8.1% (inactive) | -15.5% (inactive) | 104 | 25.8% (inactive) | 108 | -0.445 (inactive) | -1.6e-06 (inactive) | 0.00585 (inactive) | -1.84% (inactive) | 30.5% (inactive)
4 | COc1ccccc1S(=O)(=O)Cc1ccc(C(=O)N2CCN(c3ccccn3)CC2)o1 | 624 | -4% (inactive) | 0.9% (inactive) | 106 | -53.1% (inactive) | 104 | -0.517 (inactive) | -3.4e-05 (inactive) | 0.00659 (inactive) | 20.6% (inactive) | 15.8% (inactive)
5 | CC1Cc2ccccc2N1C(=O)c1cccnc1 (centres undefined) | 254 | -1% (inactive) | -30.3% (inactive) | 106 | -64.3% (inactive) | 103 | -0.422 (inactive) | -8.5e-05 (inactive) | 0.00616 (inactive) | 14.1% (inactive) | 25.5% (inactive)
6 | Cc1cc2ncc(-c3ccc(Cl)cc3)c(N)n2n1 | 930 | -1.7% (inactive) | -6% (inactive) | 129 | -36.3% (inactive) | 125 | -0.583 (inactive) | 2.1e-05 (inactive) | 0.00574 (inactive) | -34% (inactive) | -158% (inactive)
7 | COc1cccc(C(=O)Nc2c(C(N)=O)oc3ccccc23)c1 | 702 | -14.6% (inactive) | 28.5% (inactive) | 89.2 | -34.6% (inactive) | 121 | -0.545 (inactive) | -4.8e-05 (inactive) | 0.00682 (inactive) | 10.6% (inactive) | 25.5% (inactive)
8 | O=C(CSc1ncn[nH]1)c1ccco1 | 746 | -13.5% (inactive) | -3.4% (inactive) | 112 | 13.2% (inactive) | 119 | -0.453 (inactive) | -9.5e-06 (inactive) | 0.00556 (inactive) | 18.7% (inactive) | 26.5% (inactive)
9 | COc1ccc(Cc2nc(-c3ccc(Br)cc3)no2)cc1 | 366 | 6% (inactive) | -7% (inactive) | 105 | -17.5% (inactive) | 107 | -0.28 (inactive) | 2e-05 (inactive) | 0.00781 (inactive) | -28.1% (inactive) | -62.7% (inactive)
10 | CCOc1ccccc1-n1c(SCC(=O)NCc2ccco2)nnc1-c1ccncc1 | 376 | 8.9% (inactive) | 6% (inactive) | 93 | 6% (inactive) | 85.8 | -0.405 (inactive) | 3.6e-05 (inactive) | 0.00499 (inactive) | 7.96% (inactive) | 21.5% (inactive)
11 | O=C(CSc1nnc(C2COc3ccccc3O2)o1)N1CCCc2ccccc21 (centres undefined) | 438 | -1.8% (inactive) | 0.8% (inactive) | 87.9 | -80.9% (inactive) | 136 | -0.298 (inactive) | -4e-06 (inactive) | 0.00363 (inactive) | 12.5% (inactive) | 34.9% (inactive)
12 | COc1cccc(C=Nc2ccc3c(c2)OCCO3)c1O | 301 | 5.1% (inactive) | 9% (inactive) | 97.3 | 25.8% (inactive) | 83.4 | -0.501 (inactive) | -3.1e-05 (inactive) | 0.00551 (inactive) | 12.6% (inactive) | -2.51% (inactive)
13 | C=CCn1c(=O)c2ccccc2n2c(SC(C)C(=O)Nc3nc(-c4ccccc4)cs3)nnc12 (centres undefined) | 462 | 4% (inactive) | 21.8% (inactive) | 90.4 | -26% (inactive) | 107 | -0.483 (inactive) | -2.2e-05 (inactive) | 0.00616 (inactive) | 10.9% (inactive) | 34.2% (inactive)
14 | COc1ccc2c(c1)CCc1cc(C(=O)N3CCN(c4ccc(N5CCOCC5)nn4)CC3)sc1-2 | 583 | 5.5% (inactive) | -28.1% (inactive) | 127 | -61.7% (inactive) | 114 | -0.499 (inactive) | -1.1e-05 (inactive) | 0.00712 (inactive) | 2.81% (inactive) | -42.5% (inactive)
